Screening data: PubChem BioAssay, National Center for Advancing Translational Sciences (NCATS)
Rows were chosen to be rich in hits. Some 2.4% of all compounds tested hit in one or more screens of this group.
D2 ag-1 = activates the human D2 dopamine receptor | activation, % at 2 µM | hit rate 0.53% among 340,000 | HEK293 T-REx D2 cells, calcium flux agonist mode;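 active means activation over 3 SD above normal in the single-dose calcium agonist read, cut at about 30% in these data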; further: 0% is about no effect
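In this primary screen, compounds producing a positive calcium signal within 180 s of addition to tetracycline-induced, force-coupled HEK293 Trex D2 cells are flagged; cells are dye-loaded with a no-wash calcium kit beforehand.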
D2 PAM-1 = D2 dopamine receptor (human) potentiation | hit rate 0.34% among 340,000 | P14416 | HEK293 T-REx D2, calcium flux, EC20 dopamine potentiation | potentiation, % at 10 µM;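 active means potentiation over 3 SD above the plate norm, cut at about 30% in these data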; further: 0% is about no effect
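Primary screen. Calcium kinetics in induced HEK293 T-REx D2 cells: compound pre-addition 180 s, EC20 dopamine, 180 s more.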
D2 ag-2 = agonists of human D2 dopamine receptor (beta-arrestin); DiscoveRx PathHunter D2 beta-arrestin, luminescence, 90 min; 100% = 57 uM dopamine signal; AID 624465; P14416; activation, % (concentration not given with the values); hit rate 0.084% among 360,000; in the data active means activation above about 40%; inconclusive means between about 15% and that limit
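DiscoveRx PathHunter D2 beta-arrestin cells (2,100/well) attached overnight, then compound-stimulated 90 min at 37 C in HBSS/10 mM HEPES/0.1% Tween-20 buffer; beta-galactosidase complementation read by luminescence after 1 h at ambient temperature. Dopamine 57 uM final (EC100) as control.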
D2 antagonist = antagonizes the human D2 dopamine receptor; P14416; HEK293 TREx D2 cells, calcium flux, dopamine EC80; inhibition, % at 10 µM; hit rate 2% among 340,000; AID 485344; in the data active means inhibition above about 30%; inactive means below that, where a call was filed; further: 0% is about no effect
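In this primary screen, negative modulation is detected by tracking calcium flux after an EC80 dopamine challenge in inducible HEK293 T-REx D2 cells preexposed to test compound for 180 s.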
D2 PAM-2 = potentiates the human D2 dopamine receptor allosterically | P14416 | DiscoveRx D2 beta-arrestin cells, luminescence, 90 min; 100% = 57 uM dopamine signal | potentiation, % (concentration not given with the values) | hit rate 0.23% among 360,000 | AID 624464; in the data active means potentiation above about 50%; inconclusive means mostly about 30% to 49%
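PathHunter beta-arrestin assay in DiscoveRx D2 cells. Compounds were added with an EC20 of dopamine (50 nM final) for 90 min at 37 deg C. Luminescence was read 1 h after detection reagent, with 57 uM dopamine as the EC100 control.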
B2AR arrestin = beta2AR (human) beta-arrestin recruitment activity | beta-arrestin recruitment to beta2AR, cell-based reporter | AID 492947 | P07550 | hit rate 0.02% among 330,000 | Potency, µM (highest dose often 46.1 µM), inactives show at the top dose activation, usual class: activators; active means well fitted activation curve with a large enough effect; inconclusive means small, poorly fitted or top-dose-only effect;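 further: potency means the concentration at half of the fitted maximal effect; 0% = DMSO controls and full agonism = EC100 isoproterenol or metaproterenol; nearly all actives have a fitted effect of over 65% in size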
Target sequence (P07550 whole entry, looked up): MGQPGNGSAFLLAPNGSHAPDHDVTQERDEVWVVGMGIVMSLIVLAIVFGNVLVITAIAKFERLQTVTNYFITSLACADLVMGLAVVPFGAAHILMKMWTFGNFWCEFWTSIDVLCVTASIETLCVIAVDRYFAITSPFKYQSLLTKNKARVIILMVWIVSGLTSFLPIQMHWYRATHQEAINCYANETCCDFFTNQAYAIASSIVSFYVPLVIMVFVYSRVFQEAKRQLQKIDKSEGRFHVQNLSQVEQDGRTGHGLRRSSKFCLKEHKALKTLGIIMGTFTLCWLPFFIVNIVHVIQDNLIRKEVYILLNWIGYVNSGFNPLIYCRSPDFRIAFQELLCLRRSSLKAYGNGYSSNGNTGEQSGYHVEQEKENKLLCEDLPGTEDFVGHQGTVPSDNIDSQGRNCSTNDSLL
Numbers without * were called inactive; ? = inconclusive; nt = no result given.

SMILES	D2 ag-1	D2 PAM-1	D2 ag-2	D2 antagonist	D2 PAM-2	B2AR arrestin
Cc1ccc(S(=O)(=O)N(C)c2ccccc2)cc1	0.5	-3.8	-4.1	-0.6	3.5	-0.2%
Cc1cc2ccccc2n2c(SCC(=O)Nc3ccc(S(=O)(=O)N4CCC(C)CC4)cc3)nnc12	nt	nt	1.0	nt	-5.3	-0.4%
CCC(C)[C@H](NC(=O)NC1CCN(Cc2ccccc2)CC1)C(=O)OC (stereo partly drawn)	0.1	-20.1	-3.4	56.6*	-21.3	-0.2%
COc1ccc(CCC(=O)OCC(=O)c2ccc[nH]2)cc1OC	nt	nt	0.0	nt	-2.7	0.0%
COc1cc(NC(c2ccccc2)c2ccccc2)cc(OC)c1OC	-0.3	0.3	-5.7	3.7	1.8	-1.3%
Cc1ccc(C)n1-c1nn(S(=O)(=O)c2ccccc2)c2cccc(F)c12	-0.9	13.1	-8.5	-4.1	0.2	-0.5%
Cc1c2cc(O)c(=O)cc-2oc2cc(O)c(O)cc12	0.9	10.8	-5.5	-4.0	14.2	-0.1%
CC1CCN(CCOCCOc2ccccc2Br)CC1	1.7	-28.1	-4.2	13.4	-17.9	-1.3%
CSCCC(NS(=O)(=O)c1ccc(C)cc1)C(=O)N1CCCCCCC1 (stereo not drawn)	-0.6	12.2	1.2	-8.9	-11.3	-3.8%
CC(C)(C)OC(=O)NCCCCCNC(=O)c1[nH]cnc1C(=O)Nc1ccc(Cl)cc1	-1.3	-2.1	-0.9	-4.7	-1.9	0.0%
CCCS(=O)(=O)Nc1cc2c(cc1NCc1ccccc1)n(C)c(=O)n2C	0.1	1.5	nt	nt	nt	nt
O=C(Nc1ccc2c(c1)OCO2)NC1CCN(Cc2ccccc2)CC1	0.0	-32.7	-4.8	46.4*	-15.9	0.2%
C/C(=N\O)C(C)(C)Nc1ccccc1F	0.2	6.2	-0.5	-13.5	-24.3	0.1%
COc1ccc(NC(=O)CCC(=O)Nc2ccc3nc(N4CCOCC4)cc(C)c3c2)c(OC)c1	-0.4	-6.7	4.4	16.2	-1.1	-1.0%
O=C(c1ccco1)N1CCN(C(=O)c2ccco2)CC1	nt	nt	-1.8	nt	-4.1	nt
CCCCC(Sc1nc(N)c(NC(=O)c2ccc(OCC)cc2)c(=O)[nH]1)C(=O)O (stereo not drawn)	0.1	31.2*	-2.2	-6.5	-5.0	0.7%
Fc1ccc(CN2CCCCCC2)c(F)c1	-0.4	-2.7	-1.2	6.6	-21.9	-0.4%
COC(=O)c1ccc([N+](=O)[O-])cc1N1C(=O)C2C3CCC(C3)C2C1=O (stereo not drawn)	-0.2	-0.7	?	52.7*	7.2	-0.2%
O=C(NC1CCN(Cc2ccc(Cl)cc2)CC1)c1cn(-c2ccccc2)nc1-c1cccnc1	-1.5	-34.0	-1.6	74.0*	-2.6	-1.6%
O=C(Nc1ccc(OC(F)(F)F)cc1)C1CCN(S(=O)(=O)c2cccs2)CC1	2.2	14.2	nt	nt	nt	nt
COc1ccc(-c2cc(C)no2)cc1S(=O)(=O)NCCCN1CCCCCC1	0.0	-2.4	-2.6	33.7*	-35.1	0.1%
CCC(=O)N1CCN(c2ccnc3cc(Cl)ccc23)CC1	0.8	5.9	2.0	0.1	-4.5	-0.6%
FC(F)(F)c1ccccc1CN1CCC(Cc2ccccc2)CC1	-0.1	17.4	6.6	-10.2	-10.5	0.2%
Cc1ccccc1-c1nnc(CN2CCN(c3ccccn3)CC2)o1	nt	-18.9	nt	nt	nt	nt
CC(C)CCN1CCN(Cc2cccc(-n3cccn3)c2)CC1CCO (stereo not drawn)	-0.4	-17.9	-4.1	-17.5	-21.7	-0.1%
SMILES	D2 ag-1	D2 PAM-1	D2 ag-2	D2 antagonist	D2 PAM-2	B2AR arrestin
O=C(Nc1ccc(S(=O)(=O)N2CCOCC2)cc1)c1ccc(F)cc1	nt	nt	11.6	nt	3.7	-0.4%
COc1cccc(/C=N/NC(=O)CNC(=O)/C=C\c2ccccc2)c1O	0.0	-15.9	3.3	53.8*	2.1	-0.1%
CC(C)c1ccc(-c2nc(N3CCCCCC3)nc3n[nH]c(N)c23)cc1	-0.6	7.9	-3.1	-8.8	-3.0	0.0%
c1ccc(-c2cn3c(n2)SCC3)cc1	-1.1	30.2*	-3.1	4.3	-18.3	-1.2%
O=C(c1cccnc1)N1CCN(Cc2cccc(F)c2)CC1	0.6	6.1	1.7	13.0	-6.9	0.4%
Cc1cccc(C(=O)NCC(=O)OC(C)C(=O)Nc2ccc(Cl)cn2)c1 (stereo not drawn)	2.2	2.3	-1.1	37.2*	-19.3	0.0%
CCOc1ccc(CNC(=O)C(C)n2ccc3cc(S(=O)(=O)N4CCCC4)ccc32)cc1 (stereo not drawn)	-0.8	9.2	0.7	-2.6	-9.9	0.9%
CC(=NNC(=S)N1CC2CCC(CC2)C1)c1cnccn1	nt	nt	?	nt	97.2*	nt
CCNc1nc(N)c(C(=C(C#N)C#N)c2ccccc2)s1	-1.2	-17.6	-2.6	45.3*	-39.1	-0.5%
Cn1c(CSCc2ccccc2Cl)nnc1SCC(=O)Nc1nccs1	0.3	10.8	0.6	59.7*	-1.6	0.4%
C=CCc1ccccc1OCCCCN1CCCC1	-0.3	-22.7	-2.4	-41.1	-40.2	-0.1%
CCCCOc1ccc(Cl)cc1CSc1nnc(CC)n1N	1.2	nt	1.5	35.5*	8.8	-0.4%
Brc1ccc(-c2cn3c(n2)SCC3)cc1	-1.1	19.1	2.6	33.1*	-2.2	-0.5%
Cc1ccc(CN=c2c([N+](=O)[O-])nn(-c3ccc4c(c3)OCCO4)n2O)cc1	-0.7	-18.4	?	2.7	134.9*	5.6%
CC1=C(C(=O)OCc2ccccc2)C(c2ccccc2)NC(=O)N1 (stereo not drawn)	-0.1	5.0	13.9	3.3	52.6*	-0.1%
CC(C)c1ccc(-c2nc(N3CCCC3)nc3n[nH]c(N)c23)cc1	-0.1	44.3*	-0.9	2.4	-5.7	-0.2%
C[C@@H]1C2CC(C/C2=N\NC(=O)c2ccncc2)C1(C)C (stereo partly drawn)	0.3	1.6	-3.3	35.6*	-4.6	0.1%
CCOC(=O)c1cc2c(=O)n3ccccc3nc2n(CCCOC)c1=NC(=O)C(C)(C)C	31.8*	-7.7	-4.2	-6.1	-9.0	-0.5%
CCOP(=O)(OCC)c1nc(-c2ccc(Br)cc2)oc1N1CCCCC1	nt	nt	-0.9	nt	-4.2	0.2%
CC(=O)N1CCc2cc(S(=O)(=O)N3CCN(c4ccc(C)cc4)C(C)C3)ccc21 (stereo not drawn)	0.4	-2.9	nt	nt	nt	nt
COc1ccc(OCc2cc(C(=O)N3CCC(OC)CC3)no2)c2ccccc12	-0.4	4.0	6.5	10.3	53.4*	0.2%
Cc1nc(SCC(=O)N2CCOCC2)c2c(=O)n(C)c(=O)n(C)c2n1	0.6	3.9	5.0	-6.7	0.3	-0.3%
CCCNC(=O)C1CCC(CNS(=O)(=O)c2ccc3c(c2)CC(C)N3C(C)=O)CC1 (stereo not drawn)	2.5	9.9	-1.6	40.5*	-10.1	-0.9%
CCCCn1c(NC(=O)c2ccccc2)c(C#N)c2nc3ccccc3nc21	6.9	0.5	-0.4	37.8*	1.6	0.2%
